The text below walks through data of PubChem BioAssay.

Results filed as inconclusive are left out. The source made the active and inactive calls. Unless noted, cut-off not given; nearly all actives show AC50 up to about 30 µM.

The nature of assay [1]: blockers of polyQ-driven CASP3 activation – cell-based (AID 1583). To be noted: polyglutamine-induced caspase-3 activation, cell assay; stronger effect = higher value;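 tested at 10 µM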.
Assay [2] in a line: GFP-Q80 aggregate reduction, neuronal-like cells, cell-based, NGF-treated PC12, GFPQ80 (AID 1614).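 Further: lower means fewer inclusions and 0 means no inclusions at all.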 To be noted: PC12 NGF-treated GFP-polyQ80 inclusion reduction.
Assay [3] is described as follows: blockers of MitoPT in mitochondria (AID 1580; call rule not given here). The following applies: isolated mitochondria, permeability transition inhibition.
In assay [4] the target is NAD(+) hydrolase SARM1 (Homo sapiens) (UniProt Q6SZW1). Briefly: blocking NAD cleavage by SARM1 SAM-TIR – cell lysate, NAD-Glo luminescence (AID 1508614;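 active means compound whose remaining NAD level is above about 45 nM, limit read from the data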). The following applies: SAM-TIR HEK293T lysate NADase, at 1 µM, stronger effect = higher value.
NAD(+) hydrolase SARM1 (Homo sapiens), sequence (Q6SZW1 whole entry, looked up): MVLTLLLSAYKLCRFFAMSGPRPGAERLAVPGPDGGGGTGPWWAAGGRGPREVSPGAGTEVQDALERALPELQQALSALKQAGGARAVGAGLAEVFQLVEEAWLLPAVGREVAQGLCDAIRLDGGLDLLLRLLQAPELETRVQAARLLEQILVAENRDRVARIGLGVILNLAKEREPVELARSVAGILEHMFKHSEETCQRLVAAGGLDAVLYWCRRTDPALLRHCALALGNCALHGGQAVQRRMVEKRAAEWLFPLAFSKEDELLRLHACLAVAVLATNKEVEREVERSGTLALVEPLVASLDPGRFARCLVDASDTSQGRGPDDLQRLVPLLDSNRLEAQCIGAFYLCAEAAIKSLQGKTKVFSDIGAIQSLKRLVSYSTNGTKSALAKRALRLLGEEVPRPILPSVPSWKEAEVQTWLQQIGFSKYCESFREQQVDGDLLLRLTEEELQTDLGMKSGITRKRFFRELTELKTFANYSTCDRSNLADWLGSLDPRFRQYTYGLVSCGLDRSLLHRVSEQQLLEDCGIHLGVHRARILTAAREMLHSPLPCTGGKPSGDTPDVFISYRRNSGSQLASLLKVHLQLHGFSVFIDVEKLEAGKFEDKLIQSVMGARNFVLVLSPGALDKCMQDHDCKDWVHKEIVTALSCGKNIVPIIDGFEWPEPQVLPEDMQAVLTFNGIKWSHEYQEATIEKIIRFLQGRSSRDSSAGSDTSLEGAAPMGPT
Assay [5] has as its target Huntingtin (Homo sapiens) (UniProt P42858). Description: mutant huntingtin aggregation blockers – QA1, dose response (AID 1584). The following applies: in vitro mutant huntingtin aggregation assay; confirmation test; at 10 µM; stronger effect = lower value.
A short description of assay [6]: rescue of PC12 cells from polyQ htt toxicity – LDH release (AID 1610). The following applies: PC12 mutant huntingtin toxicity, final LDH at 4 uM, stronger effect = lower value. Background: Release of lactate dehydrogenase indicates damage to the cell membrane.
The target in assay [7] is ATP-dependent translocase ABCB1 (Homo sapiens) (UniProt P08183). Description: P-glycoprotein substrate transport blockade – cell-based (AID 377; in the data active means fluorescence slope change above about 50%). The following applies: MDR1-expressing cells, fluorescent substrate accumulation slope; stronger effect = higher value; concentration not given here.
ATP-dependent translocase ABCB1 (Homo sapiens), sequence (P08183 whole entry, looked up): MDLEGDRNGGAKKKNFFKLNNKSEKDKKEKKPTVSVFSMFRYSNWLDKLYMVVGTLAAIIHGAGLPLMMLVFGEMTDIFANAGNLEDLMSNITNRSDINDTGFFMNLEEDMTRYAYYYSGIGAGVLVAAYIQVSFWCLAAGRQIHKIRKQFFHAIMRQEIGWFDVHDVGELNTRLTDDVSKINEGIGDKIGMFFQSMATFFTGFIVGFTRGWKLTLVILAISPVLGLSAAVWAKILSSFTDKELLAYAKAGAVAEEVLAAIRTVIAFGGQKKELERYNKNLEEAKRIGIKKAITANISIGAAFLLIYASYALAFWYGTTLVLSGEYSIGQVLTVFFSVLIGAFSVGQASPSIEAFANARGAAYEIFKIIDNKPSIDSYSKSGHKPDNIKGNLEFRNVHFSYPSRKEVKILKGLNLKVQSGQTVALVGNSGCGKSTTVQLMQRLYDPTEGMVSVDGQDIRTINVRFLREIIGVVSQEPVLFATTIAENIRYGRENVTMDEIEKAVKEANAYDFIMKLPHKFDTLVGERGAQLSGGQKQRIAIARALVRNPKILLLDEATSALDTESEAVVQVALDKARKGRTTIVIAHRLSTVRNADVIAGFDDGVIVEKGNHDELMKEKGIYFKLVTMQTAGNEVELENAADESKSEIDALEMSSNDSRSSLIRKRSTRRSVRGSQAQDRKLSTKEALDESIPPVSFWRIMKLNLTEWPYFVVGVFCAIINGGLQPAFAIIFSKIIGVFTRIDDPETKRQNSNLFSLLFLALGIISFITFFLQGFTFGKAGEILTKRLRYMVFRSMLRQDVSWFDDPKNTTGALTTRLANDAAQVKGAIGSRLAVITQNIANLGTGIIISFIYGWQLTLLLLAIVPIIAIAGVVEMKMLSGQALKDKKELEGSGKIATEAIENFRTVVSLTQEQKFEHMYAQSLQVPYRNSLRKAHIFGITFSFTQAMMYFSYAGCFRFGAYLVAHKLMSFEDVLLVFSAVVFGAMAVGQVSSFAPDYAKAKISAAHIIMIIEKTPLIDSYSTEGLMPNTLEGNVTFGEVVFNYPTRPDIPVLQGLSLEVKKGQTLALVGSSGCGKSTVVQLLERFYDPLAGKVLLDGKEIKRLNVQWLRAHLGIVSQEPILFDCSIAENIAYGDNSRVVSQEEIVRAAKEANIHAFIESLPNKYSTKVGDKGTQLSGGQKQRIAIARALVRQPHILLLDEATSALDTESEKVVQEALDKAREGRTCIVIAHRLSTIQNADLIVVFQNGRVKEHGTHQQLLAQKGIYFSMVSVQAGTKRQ
Assay [8] can be described thus: viability loss in pontine glioma line – cell-based, SU-DIPG-XVII, MIPE5.0, CellTiter-Glo, qHTS, dose response (AID 1347060; cut-off not given, nearly all actives have AC50 up to about 26 µM). To be noted: CellTiter-Glo ATP luminescence. In general terms: ATP-based viability assays read luminescence as a measure of living cells.
Assay [9] in a line: viability loss in pontine glioma line – cell-based, SU-DIPG-XIII, MIPE4.0, CellTiter-Glo, qHTS, dose response (AID 1347061; cut-off not given, nearly all actives have AC50 up to about 37 µM;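 further: cells exposed to compound for 48 hours before readout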). To be noted: CellTiter-Glo ATP luminescence.
The nature of assay [10]: viability loss in pontine glioma line – cell-based, JHH-DIPG-1, MIPE4.0, CellTiter-Glo, qHTS, dose response (AID 1347062; cut-off not given, nearly all actives have AC50 up to about 27 µM;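 on AC50: cells exposed to compound for two days before readout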). The following applies: JHH-DIPG-1 viability, CellTiter-Glo ATP luminescence.
The nature of assay [11]: viability loss in pontine glioma line – cell-based, SU-DIPG-IV, MIPE4.0, CellTiter-Glo, qHTS, dose response (AID 1347063).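 Further: compound exposure lasted 48 hours before the viability readout.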 The following applies: CellTiter-Glo ATP luminescence.
Assay [12] can be described thus: viability loss in pontine glioma line – cell-based, SU-DIPG-XXV, MIPE5.0, CellTiter-Glo, qHTS, dose response (AID 1347065; cut-off not given, nearly all actives have AC50 up to about 26 µM;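 further: cells exposed to compound for 48 hours before ATP readout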). To be noted: CellTiter-Glo ATP luminescence.
Assay [13] is described as follows: growth inhibition of DIPG cells – cell-based, MIPE4.0 library, CellTiter-Glo luminescence, qHTS (AID 1347066).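 Further: cells exposed to compound for 48 hours before readout.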 The following applies: SU-DIPG-VI viability, CellTiter-Glo ATP luminescence.
Assay [14] is described as follows: JHH-DIPG-1 glioma cell viability, MIPE5.0 library, CellTiter-Glo luminescence, qHTS (AID 1347067; cut-off not given, nearly all actives have AC50 up to about 26 µM;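 further: cells exposed to compound for 48 hours before readout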). The following applies: JHH-DIPG-1 glioma viability, CellTiter-Glo ATP luminescence.
Assay [15] in a line: viability loss in pontine glioma line – cell-based, SU-DIPG-XIII, MIPE5.0, CellTiter-Glo, qHTS, dose response (AID 1347064; cut-off not given, nearly all actives have AC50 up to about 23 µM). To be noted: CellTiter-Glo ATP luminescence.
Assay [16] can be described thus: growth inhibition of DIPG cells – cell-based, MIPE5.0 library, qHTS (AID 1347068; cut-off not given, nearly all actives have IC50 up to about 30 µM). To be noted: SU-DIPG-XXV viability. In general terms: qHTS replaces the single test concentration by a dilution series.
The nature of assay [17]: chitosan synthesis blockers in C. neoformans – flow cytometry, Cibacron Brilliant Red staining (AID 1347148; call rule not given here;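 further: compound exposure lasted three days at 37 degrees C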). The following applies: Cryptococcus neoformans chitosan, stronger effect = lower value; at 10 µM unless noted.

Huntingtin (Homo sapiens), sequence (P42858 whole entry, looked up): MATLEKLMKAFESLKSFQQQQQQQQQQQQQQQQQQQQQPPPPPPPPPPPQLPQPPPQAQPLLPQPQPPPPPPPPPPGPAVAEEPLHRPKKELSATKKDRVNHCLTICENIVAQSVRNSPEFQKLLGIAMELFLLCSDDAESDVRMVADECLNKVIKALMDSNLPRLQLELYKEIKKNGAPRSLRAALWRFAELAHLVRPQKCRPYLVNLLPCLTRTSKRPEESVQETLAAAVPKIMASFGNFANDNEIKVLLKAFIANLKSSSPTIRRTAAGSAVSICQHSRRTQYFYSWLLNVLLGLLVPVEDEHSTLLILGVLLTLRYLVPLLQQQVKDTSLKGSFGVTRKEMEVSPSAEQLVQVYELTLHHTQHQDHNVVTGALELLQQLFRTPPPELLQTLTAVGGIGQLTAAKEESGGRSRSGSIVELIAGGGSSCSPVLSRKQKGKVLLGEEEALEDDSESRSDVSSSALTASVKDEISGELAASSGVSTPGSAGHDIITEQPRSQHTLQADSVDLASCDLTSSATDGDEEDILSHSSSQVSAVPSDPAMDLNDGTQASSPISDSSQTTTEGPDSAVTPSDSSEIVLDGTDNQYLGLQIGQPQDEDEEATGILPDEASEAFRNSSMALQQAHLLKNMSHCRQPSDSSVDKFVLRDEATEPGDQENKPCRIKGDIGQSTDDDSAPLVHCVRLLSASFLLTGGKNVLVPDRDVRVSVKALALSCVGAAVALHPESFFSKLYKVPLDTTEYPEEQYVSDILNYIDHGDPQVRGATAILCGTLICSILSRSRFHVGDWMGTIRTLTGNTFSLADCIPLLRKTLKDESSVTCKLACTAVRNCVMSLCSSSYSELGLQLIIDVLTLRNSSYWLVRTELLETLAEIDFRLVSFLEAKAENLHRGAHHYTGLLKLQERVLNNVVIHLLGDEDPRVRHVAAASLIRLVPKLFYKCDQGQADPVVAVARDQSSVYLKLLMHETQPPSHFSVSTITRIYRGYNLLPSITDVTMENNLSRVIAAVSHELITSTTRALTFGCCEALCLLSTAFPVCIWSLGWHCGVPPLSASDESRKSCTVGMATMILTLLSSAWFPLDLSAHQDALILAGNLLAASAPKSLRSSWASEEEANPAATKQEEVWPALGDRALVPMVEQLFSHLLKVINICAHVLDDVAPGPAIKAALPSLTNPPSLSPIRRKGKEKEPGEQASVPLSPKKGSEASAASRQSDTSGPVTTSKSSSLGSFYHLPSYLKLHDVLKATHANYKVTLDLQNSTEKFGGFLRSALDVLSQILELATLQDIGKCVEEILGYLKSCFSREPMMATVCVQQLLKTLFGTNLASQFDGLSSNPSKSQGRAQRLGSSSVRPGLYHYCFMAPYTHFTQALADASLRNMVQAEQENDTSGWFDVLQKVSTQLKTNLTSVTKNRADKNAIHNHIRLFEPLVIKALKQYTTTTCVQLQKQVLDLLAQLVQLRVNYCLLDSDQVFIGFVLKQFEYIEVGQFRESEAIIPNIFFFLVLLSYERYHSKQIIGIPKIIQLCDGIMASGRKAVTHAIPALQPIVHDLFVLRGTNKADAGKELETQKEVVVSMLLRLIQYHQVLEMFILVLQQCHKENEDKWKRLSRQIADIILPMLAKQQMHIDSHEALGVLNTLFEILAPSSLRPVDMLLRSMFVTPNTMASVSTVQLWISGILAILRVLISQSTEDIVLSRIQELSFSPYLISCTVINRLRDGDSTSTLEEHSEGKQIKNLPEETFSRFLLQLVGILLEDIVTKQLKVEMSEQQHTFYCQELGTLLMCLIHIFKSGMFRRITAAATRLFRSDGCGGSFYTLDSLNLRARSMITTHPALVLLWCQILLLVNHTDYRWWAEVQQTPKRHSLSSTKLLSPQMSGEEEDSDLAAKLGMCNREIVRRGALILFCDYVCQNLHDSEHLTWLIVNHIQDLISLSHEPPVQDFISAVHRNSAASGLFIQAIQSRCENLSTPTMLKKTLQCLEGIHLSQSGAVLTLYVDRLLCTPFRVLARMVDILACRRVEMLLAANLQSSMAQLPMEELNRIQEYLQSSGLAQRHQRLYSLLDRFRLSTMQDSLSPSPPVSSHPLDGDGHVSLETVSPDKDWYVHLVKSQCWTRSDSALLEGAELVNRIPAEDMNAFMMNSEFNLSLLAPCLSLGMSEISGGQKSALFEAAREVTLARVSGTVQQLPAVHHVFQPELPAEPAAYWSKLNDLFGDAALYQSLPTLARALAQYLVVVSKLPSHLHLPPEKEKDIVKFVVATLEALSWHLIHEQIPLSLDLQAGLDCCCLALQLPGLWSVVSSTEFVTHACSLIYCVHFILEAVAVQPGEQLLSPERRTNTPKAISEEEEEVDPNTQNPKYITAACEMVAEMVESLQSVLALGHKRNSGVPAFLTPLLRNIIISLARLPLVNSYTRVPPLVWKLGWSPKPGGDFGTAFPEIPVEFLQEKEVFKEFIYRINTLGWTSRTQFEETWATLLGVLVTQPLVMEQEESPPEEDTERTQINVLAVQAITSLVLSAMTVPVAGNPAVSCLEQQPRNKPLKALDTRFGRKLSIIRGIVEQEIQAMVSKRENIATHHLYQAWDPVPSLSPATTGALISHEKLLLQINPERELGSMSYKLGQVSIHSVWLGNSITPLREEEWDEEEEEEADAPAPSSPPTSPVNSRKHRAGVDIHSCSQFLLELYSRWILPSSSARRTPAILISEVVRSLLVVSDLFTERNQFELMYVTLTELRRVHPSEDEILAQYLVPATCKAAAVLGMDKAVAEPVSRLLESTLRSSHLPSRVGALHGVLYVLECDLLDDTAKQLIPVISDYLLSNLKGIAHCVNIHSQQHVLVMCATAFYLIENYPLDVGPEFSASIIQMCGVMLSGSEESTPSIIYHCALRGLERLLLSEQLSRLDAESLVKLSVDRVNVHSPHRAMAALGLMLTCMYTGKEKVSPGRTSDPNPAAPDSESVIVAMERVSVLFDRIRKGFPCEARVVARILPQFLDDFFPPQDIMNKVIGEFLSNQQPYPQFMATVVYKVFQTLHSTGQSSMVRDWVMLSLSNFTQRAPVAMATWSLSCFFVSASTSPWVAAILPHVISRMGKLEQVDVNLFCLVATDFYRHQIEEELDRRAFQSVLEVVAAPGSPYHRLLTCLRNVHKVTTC

With `Oc1ccc2c3c1OC1[C@@H](O)CC[C@@]4(O)[C@@H](C2)N(CC2CCC2)CC[C@]314` (stereo not given in full), the inhibition – broadly, the drop in the measured response relative to a control, in per cent – in assay [1] was -4.48%. In addition, the inclusion score in [2] came out at 2.

Consider `CCCCC[C@H]1C(=O)O[C@H](C)[C@H](NC(=O)c2cccc(NC=O)c2O)C(=O)O[C@@H](C)[C@@H]1OC(=O)CC(C)C`, for which the EC50 (as a rule, the concentration giving half of the maximal effect) in [3] was 0.3 µM (active). In addition, in assay [1], the inhibition was 29.9%.

`CCC(C)C(=O)O[C@H]1[C@H](O)C2C(CN3CC(C)CCC3[C@@]2(C)O)C2C[C@]34O[C@]5(O)C(OC(=O)C(C)(O)CC)CC[C@@]3(C)C5C(OC(C)=O)[C@@H](OC(C)=O)C4[C@@]21O` (stereo not given in full): the inhibition in assay [1] was -14%. In addition, the inclusion score in [2] is 2.

Turning to `C=CCN=C=S`, in [4], the remaining NAD is 10 nM (inactive).

As for `CC[C@H]1CN2CCC1C[C@@H]2[C@@H](O)c1ccnc2ccc(OC)cc12` (stereo not given in full), the inhibition in [1] is -3.48%. In assay [2], this molecule came in with an inclusion score of 2.

On to `CC(C)=CCCC1(C)C=Cc2c(O)c3c(c(CC=C(C)C)c2O1)OC12C(=CC4CC1C(C)(C)OC2(C/C=C(/C)C(=O)O)C4=O)C3=O` (stereo not given), for which the inhibition in assay [1] was 78.5%. Besides, the aggregation ratio in [5] came to 0.274. Besides, the normalised LDH release in assay [6] was found to be 0.491.

Take `CN(C)Cc1c[nH]c2ccccc12`: in assay [7], the fluorescence slope change is 124% (active).

Turning to `CC(=O)OCC1=C(C(=O)O)N2C(=O)[C@@H](NC(=O)CCCC(N)C(=O)O)C2SC1` (stereo not given in full), the inhibition in [1] was determined as 10.9%. Besides, the inclusion score in assay [2] is 2.

Take `C[N+]1(C)CCOC(O)(c2ccc(-c3ccc(C4(O)C[N+](C)(C)CCO4)cc3)cc2)C1` (stereo not given): in [7], the fluorescence slope change is 1.8% (inactive).

`COC(=O)C(c1ccccc1)C1CCCCN1` (stereo not given): in assay [4], the remaining NAD is 10 nM (inactive).

Regarding `CN1CC(CNC(=O)OCc2ccccc2)CC2c3cccc4c3c(cn4C)CC21` (stereo not given), the inhibition in assay [1] is -46%.

On to `NC1=NC(=O)N2CC12` (stereo not given), for which the remaining NAD in [4] is 10 nM (inactive).

With `CC(CC(C(N)=O)(c1ccccc1)c1ccccc1)N(C)C` (stereo not given), the remaining NAD in assay [4] was 10 nM (inactive).

For `CCNC1(c2cccs2)CCCCC1=O` (stereo not given), the remaining NAD in assay [4] was 10 nM (inactive).

On to `CCC1(CC)C(=O)NC(=O)NC1=O`, for which the remaining NAD in assay [4] was 10 nM (inactive).

Consider `O=C(O)CCCO`, for which the remaining NAD in assay [4] was 10 nM (inactive).

For the molecule `CC(=O)O[C@H]1C[C@H](O[C@H]2[C@@H](O)C[C@H](O[C@H]3[C@@H](O)C[C@H](O[C@H]4CC[C@@]5(C)C(CCC6C5C[C@@H](O)[C@]5(C)[C@@H](C7=CC(=O)OC7)CC[C@]65O)C4)O[C@@H]3C)O[C@@H]2C)O[C@H](C)[C@H]1O[C@@H]1O[C@H](CO)[C@@H](O)[C@H](O)[C@H]1O` (stereo not given in full), the inclusion score in assay [2] turned out to be 3.

For the molecule `CCCN1CCO[C@@H]2c3cc(O)ccc3OC[C@H]21`, the result in assay [8], in assay [9], in assay [10], in [11], in [12] and in assay [13] was inactive. In addition, the outcome in [14] was inactive.

As for `COc1cc2c(c(OC)c1OC)-c1ccc(O)c(=O)cc1C(N)CC2` (stereo not given), in assay [7], the fluorescence slope change was 63.7% (active).

Consider `C[C@]12CCC(=O)C=C1CCC1C2CC[C@@]2(C)C1CC[C@@H]2O` (stereo not given in full), for which the inhibition in assay [1] is -4.21%.

In the case of `O=C1CN=C(c2ccccc2Cl)c2cc([N+](=O)[O-])ccc2N1`, the inhibition in assay [1] stood at 12.9%. In addition, in assay [2], the inclusion score was determined as 2.

Take `c1ccc(CCCN2CCN(CCOC(c3ccccc3)c3ccccc3)CC2)cc1`: the AC50 (usually the concentration giving half of the maximal activity seen) in assay [10] was 20.9 µM (active); in assay [11] it was 23.5 µM (active).

As for `O=C(N[C@H]1CN2CCC1CC2)c1ccc(Cl)cc1`, the outcome in [8], in assay [10], in assay [11], in [15], in assay [12] and in assay [14] was inactive. In assay [16], the outcome was inactive.

As for `C[C@]12N[C@H](Cc3ccccc31)c1ccccc12`, in assay [7], the fluorescence slope change was 55.9% (active).

Turning to `CO[C@H]1[C@H](O)[C@@H](O[C@H]2CC[C@]3(C=O)C4CC[C@]5(C)[C@@H](C6=CC(=O)OC6)CC[C@]5(O)C4CC[C@@H]3C2)O[C@@H](C)[C@@H]1O` (stereo not given in full), in assay [2], the inclusion score worked out at 0.5.

For `CC1=NN=C(c2ccc(N)cc2)c2cc3c(cc2C1)OCO3`, the molecule was called inactive in assay [10], in assay [11] and in assay [13].

Consider `Oc1ccc2c3c1O[C@H]1c4[nH]c5c(c4C[C@@]4(O)[C@@H](C2)N(CC2CC2)CC[C@]314)C[C@@]1(O)[C@H]2Cc3ccc(O)c4c3[C@@]1(CCN2CC1CC1)[C@H]5O4`, for which the call in assay [9], in assay [10], in assay [11] and in [13] was inactive.

On to `C/C(O)=C(\C#N)C(=O)Nc1cc(Br)ccc1Br`, for which the molecule was classed as inactive in assay [9], in [10], in assay [15], in assay [12], in [14] and in assay [16]. Also, the fold fluorescence in assay [17] is 3.51 [at 138.9 µM] (inactive).
